Measurements reported in PubChem BioAssay (NCI).
About 83,000 compounds went through this panel and 20% of them were active in at least one assay; those are over-represented in the sample as a whole.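 Single-dose data. Exposure time 48 hours. Values below 10 considered active.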 Values without a mark were called inactive. The source made the active and inactive calls.

Assays:
Test in all cases: NCI-60 one-dose screen, 48 h (100 = growth as untreated, 0 = no growth, -100 = all killed)
[1] = system: SR leukemia; conditions: 10 µM unless noted
[2] = system: RPMI-8226 leukemia; conditions: 10 µM unless noted
[3] = system: OVCAR-8 ovarian; conditions: 10 µM unless noted
[4] = system: OVCAR-5 ovarian; conditions: 10 µM unless noted
[5] = system: OVCAR-4 ovarian; conditions: 10 µM unless noted
[6] = system: SK-OV-3 ovarian; conditions: 10 µM unless noted
[7] = system: IGROV1 ovarian; conditions: 10 µM unless noted
[8] = system: OVCAR-3 ovarian; conditions: 10 µM unless noted
[9] = system: HS 578T breast; conditions: 10 µM
[10] = system: NCI/ADR-RES ovarian; conditions: 10 µM unless noted
[11] = system: T-47D breast; conditions: 10 µM unless noted
[12] = system: BT-549 breast; conditions: 10 µM unless noted
[13] = system: MDA-MB-435 melanoma; conditions: 10 µM unless noted
[14] = system: SW-620 colon; conditions: 10 µM unless noted
[15] = system: MCF7 breast; conditions: 10 µM unless noted
[16] = system: HCT-116 colon; conditions: 10 µM unless noted
[17] = system: HCC-2998 colon; conditions: 10 µM unless noted
[18] = system: KM12 colon; conditions: 10 µM unless noted

SMILES	growth [1]	growth [2]	growth [3]	growth [4]	growth [5]	growth [6]	growth [7]	growth [8]	growth [9]	growth [10]	growth [11]	growth [12]	growth [13]	growth [14]	growth [15]	growth [16]	growth [17]	growth [18]
COc1ccc(/C(=C\c2cc(OC)c(OC)c(OC)c2)C(=O)N2CCNCC2)cc1	94.6%	95.1%	105%	102%	110%	108%	102%	108%	102%	98.3%	82.8%	104%	98.2%	97.6%	95.5%	94.5%	104%	94.2%
CC(C)[C@H](CN)NC[C@H](C)NS(=O)(=O)c1ccc(C(C)(C)C)cc1	110%	90.4%	97.5%	106%	87.5%	105%	97%	103%	87.9%	104%	80.5%	81.2%	99.7%	94.2%	90.2%	86.2%	105%	101%
Cc1cc(C)c2c(NC(=O)Nc3ccc(Cl)c(Cl)c3)n[nH]c2n1	96.6%	100%	110%	101%	93.2%	100%	111%	113%	114%	102%	93.3%	104%	92.8%	112%	82.6%	108%	115%	104%
Clc1cn2cc(-c3ccc(Cl)c(Cl)c3Cl)nc2s1	75.5%	108%	99.5%	87.8%	100%	103%	55.7%	101%	104%	110%	71.8%	129%	88.1%	111%	87.8%	96.9%	106%	111%
CCN(CC)CCCC(C)Nc1cnc(C(=O)Nc2cccc3ccc(OC)nc23)cn1 (stereo unspecified)	-5.71% (active)	23.8%	68.2%	91.3%	98.1%	87%	78.3%	-30.7% (active)	69.5%	76.1%	83.9%	83.2%	-58.2% (active)	2.12% (active)	20.1%	-36% (active)	90.9%	36.3%
CCN(CC)Cc1cc(Nc2nc(NC3CCC(N(C)C)CC3)c3ccccc3n2)ccc1OC (stereo unspecified)	49.6%	0.511% (active)	63.8%	92.3%	52.1%	107%	82.4%	92.4%	73.4%	98.1%	53.9%	107%	39.5%	61.4%	40.1%	60.5%	81.3%	61.1%
CCCCNCC(O)c1cc(-c2ccc(C(F)(F)F)cc2)nc(-c2ccc(C(F)(F)F)cc2)c1 (stereo unspecified)	-63.7% (active)	-49.9% (active)	-71.1% (active)	-74.9% (active)	-93.9% (active)	-75.8% (active)	-59.7% (active)	-90.8% (active)	-57.8% (active)	-53.9% (active)	-80.3% (active)	-31.2% (active)	-68.6% (active)	-82.1% (active)	-84.8% (active)	-88.5% (active)	-75.8% (active)	-89.2% (active)
Nc1nc(N)c2cc(CNc3ccc(Cl)c(Cl)c3)ccc2n1	-55.1% (active)	-31.5% (active)	-1.81% (active)	48.4%	49.8%	49.9%	15.9%	12.1%	28.8%	28.3%	-52.6% (active)	59.1%	-1.48% (active)	-80.3% (active)	-74.8% (active)	-88.8% (active)	-70.3% (active)	-15.9% (active)
COc1cc(C2C=C(C)N=C3SC=NN32)cc(OC)c1OC (stereo unspecified)	102%	98.9%	92%	91.6%	103%	111%	118%	116%	106%	104%	109%	141%	104%	105%	98.9%	111%	102%	107%
CCCCc1n(Cc2ccc3ccccc3n2)cc[n+]1Cc1ccc2ccccc2n1	6.57% (active)	-20.3% (active)	15%	25.2%	14%	24.4%	17.8%	9.83% (active)	41.5%	97.9%	6.69% (active)	2.91% (active)	7.37% (active)	22.1%	7.29% (active)	9.88% (active)	18.5%	5.78% (active)
FC1(F)CCN(Cc2c[nH]c3cc(Cl)ccc23)C[C@H]1CCc1ccccc1	51.6%	34%	47.7%	80.5%	56.7%	84%	40.8%	54.6%	56.6%	37.2%	45.2%	56%	59.3%	38.8%	41.2%	22.8%	95.3%	60.8%
CCCCn1c(C)nc2cc(Nc3nc(Cl)nc4nc[nH]c34)ccc21	66.7%	65.4%	84.2%	80.6%	78.9%	80%	70.7%	91.6%	52.7%	94%	39.3%	72.3%	90.1%	90.4%	75.4%	83.6%	102%	97.3%
C=CCn1c(C)nc2cc(Nc3nc(Nc4ccc5nc(C)n(CC=C)c5c4)nc4ccccc34)ccc21	106%	98.8%	98.9%	107%	99.5%	104%	102%	108%	100%	101%	96%	106%	108%	106%	92.4%	98.9%	104%	109%
CCN(C(=O)Nc1cccc2ccccc12)c1ccccc1	90.2%	103%	74.3%	91.6%	99.9%	96.2%	90.4%	108%	111%	102%	88.1%	108%	105%	107%	97.8%	106%	103%	108%
CCN(CC)C(Cl)=Nc1ccc(Cl)cc1	84.3%	95.1%	106%	105%	108%	102%	109%	107%	101%	106%	102%	112%	100%	102%	101%	98.1%	101%	107%
COc1ccc(Sc2[nH]c(C=O)c3ccccc23)cc1	16.6%	-17.3% (active)	69.3%	28.5%	60.3%	47.7%	73.1%	65.7%	54.4%	46.8%	57.2%	-7.47% (active)	-0.922% (active)	16.1%	57.8%	61.1%	16.3%	22%
CCN(C)CCCOc1ccc(/C(=C(\C)Cc2cccc(OC)c2)c2ccc(OC(C)=O)cc2)cc1	-8.45% (active)	102%	105%	99.6%	103%	93.7%	102%	105%	94%	101%	75.6%	92.3%	97.1%	106%	51.4%	99.7%	101%	106%
